Source: PubChem BioAssay
Giardia FBPA inh-1: blocks Giardia fructose-bisphosphate aldolase activity; A8B2U2; purified Giardia FBPA; Potency, µM (highest dose often 59.6 µM), hits mostly inhibitors; 290,000 tested, 0.71% active; also: nearly all actives have a fitted effect of over 55% in size
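Giardia FBPA (40 nM reagent) was preincubated 10 min at RT with compound (up to 57.5 uM final), then substrate plus GAPDH/TPI/NAD/arsenate coupling system with diaphorase/resazurin was added; resorufin fluorescence (525/598 nm) was read after 20 min.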
RE007 growth inh: less growth of the S. pombe RE007 Vpr strain | S. pombe RE007 Vpr strain, BacTiter-Glo ATP luminescence, 24 h | Potency, µM (doses to about 92.2 µM), actives largely listed as inhibitors | 360,000 tested, 0.21% active | AID 651644; active = well fitted falling curve with a large enough effect; inconclusive = small, poorly fitted or top-dose-only effect; inactive = no such curve, though single readings can be large or run the other way; also: nearly all actives have a fitted effect of over 50% in size
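Fission yeast strain RE007, carrying one chromosomally integrated HIV-1 vpr copy, was seeded at OD 0.01 in PMG+AL medium with 23 nL pinned compound. After 24 h at 30 °C and 99% humidity, viability was read by BacTiter-Glo luminescence.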
Tb PYK inh: T. brucei pyruvate kinase inhibition. Q57TT1. TbPYK enzyme, Kinase-Glo Plus ATP luminescence, 45 min. AID 624173. 410,000 tested, 0.12% active. Potency, µM (titrated, usually from 76.8 µM), actives largely listed as inhibitors; also: nearly all actives have a fitted effect of over 50% in size
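Assay buffer: 50 mM TEA pH 7.2, 100 mM KCl, 10 mM MgCl2, 0.05% BSA, 0.01% Tween-20. Pyruvate kinase from T. brucei plus substrate met compound, then ADP (130 uM final). Luminescence was read post 45 min RT.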
LmPK inhibitor: LmPK (Leishmania mexicana) enzyme inhibition | Q27686 | purified LmPK, Kinase-Glo ATP luminescence, 1 h | Potency, µM (highest dose often 57.5 µM), usual class: inhibitors | 290,000 tested, 0.37% active
Target sequence (Q27686 whole entry, looked up): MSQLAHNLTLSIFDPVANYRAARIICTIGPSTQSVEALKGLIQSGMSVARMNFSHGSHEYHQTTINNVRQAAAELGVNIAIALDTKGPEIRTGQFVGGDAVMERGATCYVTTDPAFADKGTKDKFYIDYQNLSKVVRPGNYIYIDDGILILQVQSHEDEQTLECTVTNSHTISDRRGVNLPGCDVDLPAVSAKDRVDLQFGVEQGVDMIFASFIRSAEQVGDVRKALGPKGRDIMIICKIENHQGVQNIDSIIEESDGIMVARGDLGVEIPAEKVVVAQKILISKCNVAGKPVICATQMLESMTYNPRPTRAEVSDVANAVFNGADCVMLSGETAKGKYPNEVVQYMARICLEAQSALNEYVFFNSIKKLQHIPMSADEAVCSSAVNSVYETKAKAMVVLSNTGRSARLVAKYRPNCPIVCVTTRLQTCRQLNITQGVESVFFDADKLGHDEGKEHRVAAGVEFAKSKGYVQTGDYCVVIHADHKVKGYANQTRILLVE
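Kinase-Glo luminescence read after 1 h RT reaction of 0.1 nM LmPK with 0.5 mM PEP and 0.1 mM ADP. Activity scaled between uninhibited and enzyme-free controls.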
LmPK confirm: Blocks LmPK activity, confirmation assay; shares compounds with LmPK inhibitor; purified LmPK, Kinase-Glo ATP luminescence, 1 h; Potency, µM (top dose mostly 57.5 µM), hits mostly inhibitors; 150 tested, 40% active; AID 2559;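 active = compounds giving a full or partial concentration-response curve, as inhibitors or activators; inconclusive = weak, top-dose-only or unclear curve responses; inactive = no response at any tested dose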
Giardia growth: blocks growth of Giardia lamblia trophozoites. shares compounds with Giardia FBPA inh-1. Giardia lamblia trophozoite growth inhibition. Potency, µM (doses to about 57.5 µM), hits mostly inhibitors. 1,500 tested, 5% active. AID 2785;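 also: trophozoites exposed to compound for 48 h at 37 °C; nearly all actives have a fitted effect of over 70% in size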
Mammal cell tox: toxic to mammalian cells in Giardia aldolase counter-screen. Potency, µM (doses to about 57.5 µM), most hits filed as inhibitors. 1,500 tested, 4% active. mammalian cell viability counter-screen, qHTS. shares compounds with Giardia FBPA inh-1;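 also: Chinese hamster ovary cells used as mammalian cytotoxicity surrogate; viability measured as cellular ATP by luminescence; compound exposure lasted 48 h before reading; nearly all actives have a fitted effect of over 60% in size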
Giardia FBPA inh-2: confirmation of Giardia fructose-bisphosphate aldolase inhibitors; shares compounds with Giardia FBPA inh-1; purified Giardia aldolase enzyme activity, qHTS; Potency, µM (highest dose often 57.5 µM), actives largely listed as inhibitors; 1,500 tested, 5% active; AID 2787; also: nearly all actives have a fitted effect of over 45% in size
Rabbit FBPA inh: rabbit FBP aldolase inhibition by Giardia aldolase hits | Rabbit muscle FBPA enzyme inhibition, selectivity counter-screen | 1,500 tested, 4% active | Potency, µM (doses to about 57.5 µM), usual class: inhibitors | shares compounds with Giardia FBPA inh-1 | AID 2794; also: nearly all actives have a fitted effect of over 60% in size
GAPDH counter: counter-screen for Giardia aldolase inhibitors: GAPDH coupling enzyme; shares compounds with Giardia FBPA inh-1; GAPDH coupling enzyme counterscreen, biochemical, qHTS; Potency, µM (highest dose often 57.5 µM), most hits filed as inhibitors; 1,500 tested, 6% active; also: nearly all actives have a fitted effect of over 55% in size
Numbers stand for hits; . = inactive; ? = inconclusive; / = not tested or not shown; [ ] = another dose, or the depositor's remark. Compounds with a hit are over-represented: about 0.95% of the library has one in this group of screens. Unless noted, calls follow the shape of the dose curve; as a rule, active = well fitted curve in the direction sought with a large enough effect; inconclusive = small, poorly fitted or top-dose-only effect, or another doubt; inactive = no such curve, though single readings can be large; an effect the other way counts as inactive or inconclusive.

SMILES	Giardia FBPA inh-1	RE007 growth inh	Tb PYK inh	LmPK inhibitor	Giardia growth	Mammal cell tox	Giardia FBPA inh-2	Rabbit FBPA inh	GAPDH counter	others
CCCCCCCC(=O)CC[C@H]1[C@@H](C/C=C/CCCC(=O)OC(C)C)[C@@H](O)C[C@H]1O	/	/	.	/	/	/	/	/	/
Cc1ccc(C)c(NC(=S)N2CCN(c3ccccn3)CC2)c1	.	.	.	.	/	/	/	/	/
O=[N+]([O-])c1ccc(/C=N/n2c(-c3cccnc3)n[nH]c2=S)cc1	.	.	?	.	/	/	/	/	/
O=C(COC(=O)CCC(=O)c1ccc(F)cc1)Nc1ccc(F)cc1F	.	.	.	2.2µM	/	/	/	/	/	LmPK confirm=.
COc1ccc(C(=O)N2CCC3(CCN(Cc4nccs4)CC3)CC2)cc1	.	/	.	/	/	/	/	/	/
O=C(C1=C(O)C(=O)N(c2nccs2)C1c1ccccc1)c1cc2ccccc2o1 (stereo unspecified)	16µM	.	.	.	.	.	.	.	.
CCC(C)(C)C1CCc2[nH]nc(C(=O)N/N=C(\C)c3ccco3)c2C1 (stereo unspecified)	.	.	.	.	/	/	/	/	/
COc1ccc(C(=O)OCc2cc(=O)n3nc(-c4cccs4)sc3n2)cc1	/	/	.	/	/	/	/	/	/
Cn1c(=O)c2c(nc(NNC(=O)C(F)(F)F)n2C)n(C)c1=O	18µM	.	.	.	.[10.4 µM]	.	.	.	.
COc1ccc(COC(=O)N/N=C2/C[C@@H](O)[C@@H](O)[C@@H]3[C@@H]4C(=O)N(C[C@@H]5CCCO5)C(=O)[C@H]4CC[C@@H]23)cc1	.[12.9 µM]	/	/	/	/	/	/	/	/
O=S(=O)(Nc1cccc2ccccc12)c1cccs1	/	.	.	.	/	/	/	/	/
Cc1cc(O)cc(O)c1C(=O)OC1(C)C(=O)C=C2C=C(/C=C/C(=O)O)OC=C2C1=O (stereo unspecified)	.	/	/	/	/	/	/	/	/
CCCCCC[C@@H](CCC)C(=O)O	/	/	.	/	/	/	/	/	/
O=C1CS/C(=N/N=C\c2ccn[nH]2)N1	18µM	.	.	.	?	.	.	.	.
CN(C)CCOc1ccccc1Cc1ccccc1 (tested in a mixture with another compound)	/	/	.	/	/	/	/	/	/
CCCOc1ccc(CCc2n[nH]c(=S)n2-c2ccccc2)cc1	.	.	?	.	/	/	/	/	/
Cc1ccc(CN2CCN(/N=C/c3ccccc3)CC2)cc1	.	.	.	.	/	/	/	/	/
CCN1CCN(C(=O)N[C@H](C(=O)N[C@@H]2C(=O)N3[C@@H](C(=O)O)C(C)(C)S[C@@H]23)c2ccccc2)C(=O)C1=O	/	/	.	/	/	/	/	/	/
COc1cc(CN2CCN(Cc3ccc([N+](=O)[O-])cc3)CC2)c([N+](=O)[O-])cc1OC	13µM	.	.	.	.	.	?	.	.
C/C(CCc1ccccc1)=N\NC(=S)NCCc1ccccc1	.	.	.	.	/	/	/	/	/
Cc1c(-c2nsc(NC(=O)c3ccccc3)n2)nnn1-c1ccc(C(F)(F)F)c(Cl)c1	/	/	.	/	/	/	/	/	/
Nn1c(Cc2cccc3ccccc23)n[nH]c1=S	?	.	?	.	/	/	/	/	/
COc1ccc(OC)c(N=c2ssnc2Cl)c1	18µM	?	28µM	.	?	.	.	.	.
O/N=C1/CCc2nonc2/C1=N/O	16µM	?	.	.	8.9µM	.	.	.	.
CCN1C(C)=C(C(=O)OC)C(c2ccccc2)N2C(=O)[C@](O)(C(=O)OC)C(c3ccccc3)C(C(=O)c3ccccc3)=C12 (stereo partly specified)	.[12.9 µM]	/	/	/	/	/	/	/	/
Cc1ccc(C(=O)N2c3ccccc3CC2C)o1 (stereo unspecified)	.	?	.	6.3µM	/	/	/	/	/	LmPK confirm=?
O=C(Nc1cccc(O)c1)C(=O)Nc1ccccn1	.	?	?	7.9µM	/	/	/	/	/	LmPK confirm=21µM
CN1CCc2cccc3c2C1Cc1ccc(O)c(O)c1-3 (stereo unspecified)	14µM	.	.	3.2µM	.[10.4 µM]	.	?	?	.	LmPK confirm=.
C/C(CCC(C)C)=N\NC(=S)NCc1ccccc1	16µM	.	.	.	.	.	.	.	.
Cc1ccc(-c2nnc(N(C)C(=O)c3cccnc3)s2)cc1	/	.	.	.	/	/	/	/	/	LmPK confirm=.
